In PubChem BioAssay (NCATS):
Inconclusive results are not listed. The source made the active and inactive calls. Calls follow the shape of the dose curve; as a rule, active = well fitted inhibition curve with a large enough effect; inconclusive = small, poorly fitted or top-dose-only effect; inactive = flat fitted curve, though single readings scatter.

Experiments:
Test in all cases: qHTS profiling for inhibitors of Plasmodium falciparum proliferation (AID 504749); also: nearly all actives have a fitted effect of over 60% in size
Conditions in all cases: P. falciparum in erythrocytes, SYBR Green DNA, 72 h; series mostly up to 28.7 µM
7G8 = test system: 7G8
Method in brief: (§1)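 Infected RBCs, 0.3% parasitemia/2.5% Hct final; cpd 72 h, 37 C, 5% CO2; lysis buffer with saponin/triton/SYBR Green I, o/n RT dark; FI 485/535; norm. to artemisinin (0.29 uM) and DMSO.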

AS120 = test system: AS120
Method in brief: as §1

ATS95 = test system: ATS95
Method in brief: as §1

C2A = test system: C2A
Method in brief: as §1

CP191 = test system: CP191
Method in brief: as §1

CP203 = test system: CP203
Method in brief: as §1

CP211 = test system: CP211
Method in brief: as §1

CP215 = test system: CP215
Method in brief: as §1

CP217 = test system: CP217
Method in brief: as §1

CP237 = test system: CP237
Method in brief: as §1

CP252 = test system: CP252
Method in brief: as §1

CP256 = test system: CP256
Method in brief: as §1

CP268 = test system: CP268
Method in brief: as §1

CP269 = test system: CP269
Method in brief: as §1

CP305 = test system: CP305
Method in brief: as §1

P93_24 = test system: P93_24
Method in brief: as §1

PC26 = test system: PC26
Method in brief: as §1

PC49 = test system: PC49
Method in brief: as §1

TAB109 = test system: TAB109
Method in brief: as §1

W2 = test system: W2
Method in brief: as §1

Measured: Potency
Potency is read from the fitted curve at half-maximal effect.

C[C@@]12C(=O)OC(=O)[C@]1(C)[C@H]1CC[C@@H]2O1
active: 7G8 2820 nM | AS120 3550 nM | ATS95 3980 nM | C2A 3980 nM | CP191 1580 nM | CP203 2560 nM | CP211 5100 nM | CP215 2280 nM | CP217 2510 nM | CP237 1260 nM | CP252 3980 nM | CP256 3980 nM | CP268 2870 nM | CP269 2560 nM | CP305 2870 nM | P93_24 3980 nM | PC26 2870 nM | PC49 2240 nM | TAB109 2820 nM | W2 2280 nM

C=C1CCC2[C@](C)(CO)C(O)CC[C@]2(C)C1C/C=C1/C(=O)OCC1O (stereo not given in full)
inactive: CP268

CC(/C=C1\SC(=S)N(CC(=O)O)C1=O)=C\c1ccccc1
not listed: CP268
inactive: all other assays above
